# Bioassay records deposited in PubChem BioAssay by several laboratories.
# Rows were chosen to be rich in hits. Some 2.6% of all compounds tested hit in one or more screens of this group.
# M18AAP inhibitor: PfM18AAP enzyme inhibition; recombinant PfM18AAP, H-Glu-NHMec fluorogenic cleavage; inhibition, % at 7.35 µM; actives 1.2% (n = 290,000);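 active = inhibition above the campaign mean inhibition over all tested compounds plus 3 SD, cut at about 28% in these data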;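 also: 0% = plate median of test compound wells and 100% = 2 mM ZnCl2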
# Rce1 inhib: blocks yeast Ras-converting enzyme; yeast membranes, quenched prenylated peptide cleavage fluorescence; Q03530; AID 2563; actives 0.27% (n = 290,000); calls only;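 active = fall in fluorescence gain of 50% or more versus controls, with final raw signal at or below 3038400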;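 also: plate controls were neutral control wells for no effect and wells lacking membranes for full effect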
# Platelet DG rel: platelet dense granule release activity; actives 0.22% (n = 300,000); human platelet-rich plasma, SFLLRN dense granule ATP release, luminescence; inhibition, %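 (compounds screened at 7.5 µM in platelet-rich plasma)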;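 active = mean replicate score, as percent of positive control, at or above 50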
# Exocytosis inh: blocks lytic granule exocytosis; TALL-104 LAMP-1 surface exposure, flow cytometry; cells stimulated with thapsigargin and PMA; actives 0.66% (n = 360,000); inhibition, % at 10 µM;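 active = inhibition above about 55%, limit read from the data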
# ABHD5 PLIN5 PPI: ABHD5-PLIN5 protein interaction inhibition. Q00G26+Q8WTS1. Split G. princeps luciferase complementation, luminescence, 4 h. inhibition, % at 4 µM. actives 0.78% (n = 360,000). AID 602281;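 active = inhibition above the mean inhibition across every tested compound plus 3 SD, cut at about 22% in these data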;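 also: 0% = DMSO only wells and the 100% control is not disclosed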
# ABHD5 PLIN5 conf: confirmation of human ABHD5-PLIN5 interaction inhibitors; AID 651612; inhibition, % at 4 µM; shares compounds with ABHD5 PLIN5 PPI; biochemical ABHD5-PLIN5 interaction, luminescence; actives 67% (n = 2,200); in the data active = inhibition above about 23%;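 also: 0% = DMSO vehicle wells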
# HNF4 counter: active in HNF4 split-luciferase counter-screen for ABHD5-PLIN5 inhibitors | AID 651674 | inhibition, % at 4 µM | HNF4 dimerization, luminescence, biochemical | actives 77% (n = 2,200) | shares compounds with ABHD5 PLIN5 PPI;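 active = mean inhibition across replicate wells exceeding the computed hit threshold, cut at about 13% in these data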;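 also: light from luciferase halves that rejoin when HNF4 fusion proteins dimerize; 0% = DMSO only wells and the 100% control is not given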
# * = called active by the depositor; i = inactive; x = not tested or not shown.
SMILES,M18AAP inhibitor,Rce1 inhib,Platelet DG rel,Exocytosis inh,ABHD5 PLIN5 PPI,ABHD5 PLIN5 conf,HNF4 counter
O=C(Nc1cccnc1)c1cc(-c2cccc(Cl)c2)on1,1,i,-25,5,4,x,x
CCCCOc1ccc(NS(=O)(=O)c2ccc(-n3cnnn3)cc2)cc1,-5,i,2,0,-5,x,x
c1ccc(-c2sc3ccccc3c2-c2ccc(OCCN3CCOCC3)cc2)cc1,x,x,x,-3,6,x,x
CCN(CC)C(CNS(=O)(=O)c1ccc(Cl)cc1)c1ccccc1 (stereo not given),3,i,11,-5,-6,x,x
COc1ccc(/C=C(/C(=O)c2cccs2)N2C=CC=CC2=C(C#N)C#N)cc1,-5,i,22,44,33*,59*,81*
Cc1ccc(/C=C/C(=O)c2nc3ccccc3[nH]2)cc1,0,i,8,-5,69*,90*,85*
COc1cccc(NC(=S)N(CCCN2CCCC2)Cc2cccn2Cc2ccc(Cl)cc2)c1,14,i,1,12,16,x,x
Cc1cc(C)c2c(c1)/C(=N/NC(=O)c1cc(C)oc1C)CCC2,-16,i,-5,-1,0,x,x
O=c1[nH][nH]c2c1[C@H](c1ccccc1)O[C@H](C1CCCCC1)C2,x,x,x,4,31*,34*,44*
c1ccc(Nc2nc(-c3cccs3)cs2)nc1,1,i,16,3,-13,x,x
CCOC(=O)c1c(-c2ccc(C)o2)csc1NC(=O)CSc1nnc(C)s1,-87,x,-10,96*,33*,7,37*
COc1ccc(C2NCCc3c2[nH]c2ccccc32)cc1COc1ccc(F)cc1 (stereo not given),-11,i,3,29,29*,16,18*
O=C1CN(C(=O)c2ccc(Cl)nc2)c2ccccc2N1,3,i,7,0,11,x,x
Cc1cc(C)c2c(=O)n(CC(=O)NC3CCCC3)sc2n1,56*,i,3,44,27*,33*,107*
CC(=O)Nc1ccc2[nH]c(C)cc(=O)c2c1,5,i,-5,0,-2,x,x
Nc1nsc2ccccc12,2,i,16,2,45*,57*,64*
O=C1c2cccc3c(O)ccc(c23)C(=O)N1Cc1ccco1,10,i,-7,8,45*,24*,53*
CC(=O)Nc1ccc(C=NNc2ccc(S(=O)(=O)Nc3ccccc3C(=O)O)cc2[N+](=O)[O-])cc1,x,x,x,0,-2,x,x
O=[N+]([O-])/C=C\c1ccc(N2CCOCC2)cc1,x,i,-1,14,65*,88*,89*
O=CN(/C=C1\Sc2ccccc2C1=O)Cc1ccccc1,15,i,-2,1,-7,x,x
CNc1ccccc(C(=O)/C=C/c2ccccc2OC)c1=O,23,i,1,-1,32*,69*,48*
COc1ccc(NCc2nc3ccccc3n2CCOc2ccc(C)cc2)cc1,6,i,-4,8,25*,6,10
Cc1ccc(Cl)cc1-n1c(=O)cc(N2CCN(C(=O)c3ccco3)CC2)[nH]c1=O,1,i,-8,-3,23*,5,4
CS(=O)(=O)N1CCN(c2ccc(NC(=O)COc3ccccc3)cc2)CC1,2,i,0,-2,-1,x,x
O=C1C=C(c2ccccc2)C(=O)N1Nc1ccccc1,1,i,61*,59*,86*,100*,107*
SMILES,M18AAP inhibitor,Rce1 inhib,Platelet DG rel,Exocytosis inh,ABHD5 PLIN5 PPI,ABHD5 PLIN5 conf,HNF4 counter
Cc1ccc(OCC(=O)N2N=C(c3ccc(Cl)cc3)CC2c2ccco2)c([N+](=O)[O-])n1 (stereo not given),-4,i,-3,0,24*,7,14*
Cc1ccc(/C=C/C(=O)NCc2ccc(S(N)(=O)=O)cc2)o1,-36,i,0,-1,47*,46*,57*
CCN(C(=O)c1cc2c(=O)[nH]c3ccc(C)cc3c2s1)c1ccc(F)cc1,-10,i,3,0,-5,x,x
Cc1ccc(/C=C/C(=O)NCCc2cccc(Cl)c2)o1,-138,i,14,64*,40*,68*,79*
CCOC(=O)c1c(-c2ccc(C)o2)csc1NC(=O)CSc1nnnn1-c1ccccc1,-100,i,5,95*,40*,23*,62*
CC(=C/C(=O)O)/C=C/c1ccco1,0,i,4,-7,25*,10,17*
CCCCC[C@@H](C)N1C[C@@H](COCc2ccccc2)Oc2cc(N3CC[C@H](O)C3)ccc2S1(=O)=O,x,x,x,-4,-7,x,x
CC(C)C(=O)NNc1nc2ccccc2s1,11,i,3,-3,-6,x,x
CC1CCCCN1C(=O)c1ccc(C(=O)Nc2ccc(F)cc2)cc1 (stereo not given),x,x,x,-8,5,x,x
O=C(C1CCN(S(=O)(=O)c2ccc(Cl)cc2)CC1)N1CCC1,x,i,-2,-10,52*,1,-2
COc1ccc(NC(=O)CC2Sc3ncnn3C2=O)cc1 (stereo not given),15,i,20,3,10,x,x
CC(C)c1ccc(NC(=O)N2CCc3ccccc3C2)cc1,0,x,3,-1,4,x,x
COc1cccc(-c2nnc(SCC(=O)NCc3ccc4c(c3)OCO4)n2Cc2ccco2)c1,-14,i,-5,5,28*,6,10
Cc1cc(S(=O)(=O)c2ccc(Cl)cc2)nc(S(=O)(=O)c2ccc(Cl)cc2)c1C#N,x,x,x,49,79*,95*,105*
Cc1ccc(N/C(=C\C(=O)c2ccccc2)C(=O)O)cc1,5,i,10,2,93*,0,6
CN1C(=O)/C(=C\C(=O)c2cccs2)c2ccccc21,21,i,7,18,65*,67*,87*
Cc1ccc(C2CC(c3ccccc3)=NN2C(=S)Nc2ccccc2)o1 (stereo not given),-12,i,1,97*,42*,5,3
COc1ccc(/C=C\C(=O)c2c(O)ccc3c(C)cc(=O)oc23)cc1OC,-5,i,-27,4,50*,74*,61*
CCOC(=O)C1=CC[C@@H](c2ccccc2)N(S(=O)(=O)c2ccc(C)cc2)[C@H]1C#N,x,x,x,15,58*,30*,65*
COc1ccc(C(C(=O)NC2CCCCC2)n2c(=O)c(-c3ccco3)nc3ccccc32)cc1 (stereo not given),x,x,x,-2,66*,85*,30*
